High-throughput results: PubChem BioAssay, National Center for Advancing Translational Sciences (NCATS)
PI5P4Ka inh – qHTS for Inhibitors of phosphatidylinositol 5-phosphate 4-kinase (PI5P4K); Phosphatidylinositol 5-phosphate 4-kinase type-2 alpha (Homo sapiens), P48426; PI5P4Kalpha enzyme, ADP-Glo luminescence, 60 min; active compounds read low; max response, %; actives 1.2% (n = 330,000); AID 652105, 2013; active means max response of -50% or lower; inconclusive means between -30% and -50%; inactive means -30% or higher; further: value at the top dose of about 77 µM; on the % scale 0 is the no-effect control and ±100 the full control effect
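ADP-Glo luminescence end-point after a 60 min room-temperature kinase reaction. PI5P4Kalpha and substrate in HEPES pH 7.4 buffer with EGTA, 0.1% CHAPS and 5% DMSO; ATP at 5 microM final.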
HP1b binding inh – HTS for Inhibitors of HP1-beta Chromodomain Interactions with Methylated Histone Tails; Chromobox protein homolog 1 (Homo sapiens), P83916; AlphaScreen HP1-beta / biotin-H3K9me3 peptide binding; Potency, µM (top dose mostly 114 µM), for inactives: at the highest dose activity change, negative = inhibition, most hits filed as inhibitors; actives 0.56% (n = 390,000); AID 540317, 2011; further: potency means the concentration at half of the fitted maximal effect; nearly all actives have a fitted effect of over 70% in size
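HP1-beta protein (50 nM final) preincubated 30 min at room temperature with biotinylated H3(1-18)K9me3 peptide (50 nM) in PBS pH 7.4, 0.01% Tween-20, then compound added for 30 min. AlphaScreen streptavidin donor/nickel chelate acceptor beads (10 ug/mL final), 30 min dark, luminescence read.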
PLK1 PBD block – qHTS for Inhibitors of PLK1-PDB (polo-like kinase 1 - polo-box domain): Primary Screen; Serine/threonine-protein kinase PLK1 (Homo sapiens), P53350; Plk1 PBD binding of FITC phosphopeptide, fluorescence polarization; Potency, µM, inactives show max response, negative = inhibition, usual class: inhibitors; actives 2.8% (n = 360,000); AID 720504, 2013; further: potency means the concentration at half of the fitted maximal effect; series mostly up to about 57 µM; on the % scale 0 is the no-effect control and ±100 the full control effect; nearly all actives have a fitted effect of over 65% in size
BAZ2B inh – qHTS Assay for Inhibitors of BAZ2B. AlphaScreen BAZ2B-H3K14Ac peptide displacement. Potency, µM (titrated, usually from 114 µM), without a hit: at the highest dose activity change, negative = inhibition, actives largely listed as inhibitors. actives 4.4% (n = 360,000); further: potency means the concentration at half of the fitted maximal effect; on the % scale 0 is the no-effect control and ±100 the full control effect; nearly all actives have a fitted effect of over 60% in size
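Compounds, titrated to a top concentration of 110 uM, were incubated 30 min at room temperature with preformed BAZ2B/acetyl-K14 H3 peptide complex (50 nM each). Proximity signal was measured by AlphaScreen after 20 min with beads.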
JMJD2A Tudor inh – qHTS Assay for Inhibitors of JMJD2A-Tudor Domain. Lysine-specific demethylase 4A (Homo sapiens), O75164. AlphaScreen JMJD2A-Tudor / H3K4me3 peptide binding. Potency, µM (doses to about 114 µM), for the others: at the highest dose activity change, negative = inhibition, hits mostly inhibitors. actives 4.4% (n = 390,000). AID 504339, 2011; further: potency means the concentration at half of the fitted maximal effect; on the % scale 0 is the no-effect control and ±100 the full control effect; nearly all actives have a fitted effect of over 50% in size
G9a inh – qHTS Assay for Inhibitors of Histone Lysine Methyltransferase G9a. actives 8.8% (n = 350,000). Histone-lysine N-methyltransferase EHMT2 (Homo sapiens), Q96KQ7. Potency, µM (top dose mostly 102 µM), for the others: at the top dose activity, negative = inhibition, actives largely listed as inhibitors. AID 504332, 2011. G9a H3K9 monomethylation, AlphaScreen, 2 h; further: potency means the concentration at half of the fitted maximal effect; on the % scale 0 is the no-effect control and ±100 the full control effect; nearly all actives have a fitted effect of over 75% in size
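AlphaScreen detection with an anti-monomethyl H3K9 antibody quantified product after a 2 h room-temperature reaction containing 500 nM biotinylated H3K9 peptide, 20 µM SAM and 20 nM enzyme, which had been preincubated 15 min with compound.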
Active calls of the source: *; ? = inconclusive; / = not tested or not shown; [ ] = remark or other dose. An excerpt weighted towards active compounds, which were near 12% of everything screened. Unless noted, the call rests on the fitted dose curve; in most records, active means well fitted curve in the direction sought with a large enough effect; inconclusive means small, poorly fitted or top-dose-only effect, or another doubt; inactive means no such curve, though single readings can be large; an effect the other way counts as inactive or inconclusive.

SMILES	PI5P4Ka inh	HP1b binding inh	PLK1 PBD block	BAZ2B inh	JMJD2A Tudor inh	G9a inh
CN(CC(=O)Nc1cccc(Cl)c1)S(=O)(=O)c1ccc2c(c1)n(C)c(=O)c(=O)n2C	1	-11%	-8%	-5%	?	/
COc1ccc(C(CNC(=O)c2ccc(S(=O)(=O)Nc3ccccc3OC)cc2)N2CCCC2)cc1 (centres undefined)	-3	17%	-3%	/	-25%	/
C=CCN(Cc1cccs1)C(=O)CN1CCN(S(=O)(=O)c2ccc3c(c2)OCCCO3)CC1	8	70%	0%	-8%	-11%	-12%[2.33 µM]
CCOc1cc(/C=N/N=C2/NC(=O)C(CC(=O)O)S2)ccc1OCc1ccc(Cl)cc1Cl (centres undefined)	-63*	45µM*	27µM*	28µM*	40µM*	/
COc1ccc(Cl)cc1NC(=O)CN(C1CCCCC1)S(C)(=O)=O	-8	-13%	30µM*	3%	?	-43%[12.7 µM]
COc1cc(/C=C/C(=O)Nc2nnc(C(C)(C)C)s2)cc(OC)c1OC	-8	?	24µM*	13%	-24%	4.5µM*
CCn1c(SCC(=O)N/N=C/C=C/c2ccco2)nnc1-c1ccccc1	?	-11%	-17%	?	?	16µM*
Cc1snc(SCc2ccc(F)cc2)c1C#N	4	133%	?	6%	109%	49%
COc1ccc2[nH]c3c(c2c1)CCN1C(=O)C(CC(=O)NCC24CC5CC(CC(C5)C2)C4)C[C@H](C(=O)N2CCOCC2)[C@@]31CCC1CCCC1 (some centres undefined)	-24	-6%	?	/	40µM*	/
Brc1ccc(OCCCN2CCOCC2)cc1	7	?	-7%	?	4.5µM*	28µM*
O=C1C(=C(c2ccccc2)c2ccccc2)Nc2ccccc21	5	16µM*	1%	11µM*	28µM*	-147%[59 µM]
COc1cc(C(=O)N/N=C(\C)Cn2nc([N+](=O)[O-])cc2C)ccc1O	-6	?	-6%	3%	-17%	-10%[59 µM]
COc1ccc(-n2nc3ccc(N)cc3n2)cc1	-2	/	3%	/	/	/
COc1cccc(C2/C(=C(/O)c3ccc(C)cc3)C(=O)C(=O)N2Cc2ccco2)c1 (centres undefined)	2	27%	-2%	-37%	-6%	-12%[59 µM]
CCOc1cc(/C=C2\CCCc3c2nc2ccccc2c3C(=O)O)ccc1OC	-1	-5%	3µM*	79µM*	89µM*	?
Cc1nc(C)c(C(=O)N(c2ccccc2F)C(C(=O)NCC2CCCO2)c2ccccc2)s1 (centres undefined)	-8	-2%	27µM*	4%	?	1%[12.7 µM]
CCOC(=O)Cc1nn2c(=O)cc(C)nc2s1	8	6%	-10%	79µM*	-11%	3%[12.7 µM]
Cc1ccc(C(C)NC(=O)CSc2ccc(S(=O)(=O)N3CCOCC3)cn2)cc1C (centres undefined)	-18	28%	-25%	9%	-4%	?
COc1ccc(NC(=S)NCCc2ccc(S(N)(=O)=O)cc2)c(OC)c1	6	26%	-24%	2%	5%[11.4 µM]	35µM*
Cn1c(=O)cc(N2CCN(C(=O)c3ccco3)CC2)[nH]c1=O	-5	35%	-3%	4%	-1%	/
CCOc1cc(S(=O)(=O)N(CC)CC)ccc1F	/	24%	-11%	?	12%	-37%[59 µM]
Cc1ccccc1-c1nc(SCc2cccnc2)c2c(=O)n(C)c(=O)n(C)c2n1	1	6%	-5%	-14%	-11%	56µM*
CCc1ccc2c(c1)NC(=O)C2(C)Cc1ccccc1OC (centres undefined)	7	/	1%	/	/	/
O=C1CC(SCc2nc3ccccc3[nH]2)C(=O)N1c1cccc(Cl)c1 (centres undefined)	-12	32%	-18%	0%	-22%	18µM*
CN1OC[C@@H]2CN(Cc3ccc4c(c3)OCO4)[C@H](c3ccc(N4CCCCC4)cc3)C[C@@H]21	-1	/	-1%	/	/	/
SMILES	PI5P4Ka inh	HP1b binding inh	PLK1 PBD block	BAZ2B inh	JMJD2A Tudor inh	G9a inh
O=C(NCc1cccnc1)c1nn(-c2ccc(F)cc2)nc1CO	/	22%	/	-9%	-16%	3%[59 µM]
CCC1(C)Cc2c(sc3nc(NC)n(C)c(=O)c23)CO1 (centres undefined)	-10	31%	-16%	?	?	32µM*
NS(=O)(=O)c1cccc(NC(=O)c2cc(-c3cccs3)nc3ccccc23)c1	0	24%	8%	-35%	-21%	45µM*
Cc1cc(S(=O)(=O)NCC(C)C)ccc1OCC(=O)NCc1ccccn1	-1	17%	-4%	?	22µM*	?
CCn1c(=O)c(C(=O)NCc2cccnc2)c(O)c2ccccc21	-1	18%	4%	29%	40µM*	6%[59 µM]
O=C(COC(=O)/C=C/c1ccccc1[N+](=O)[O-])NC1CC1	-21	-17%	17µM*	-4%	?	13%[12.7 µM]
CCC(=O)N1CCc2cc(S(=O)(=O)N(C)c3cccc(C)c3)ccc21	/	43%	/	0%	-15%	2%[59 µM]
CCOc1ccc(CNS(=O)(=O)c2ccc3[nH]c4c(c3c2)CCCC4)cc1OC	/	?	/	45µM*	?	?
O=C1C=C(c2ccc3ncccc3c2)C[C@@H](c2ccc3c(c2)OCO3)C1	1	11%	2%	?	?	3%[2.33 µM]
CCCCN(CCCNC(=S)NCCCc1cnc[nH]1)c1ccc(Br)cn1	/	/	/	/	50µM*	/
O=C(O)CCc1ccc(-c2ccccc2)n1CC(=O)Nc1cccc(C(F)(F)F)c1	7	12%	-7%	?	-30%	45µM*
COc1ccccc1C(=O)NC(=S)Nc1cccc2cc(O)ccc12	3	-4%	-20%	/	?	/
Cc1ccc(/C(O)=C2\C(=O)C(=O)N(CCCN3CCOCC3)C2c2ccccc2F)cc1 (centres undefined)	-9	/	-9%	/	/	/
N=C1C(c2ccccc2)=C(O)CN1CCO	1	0%	24µM*	8%	-20%	1%
Cc1csc(=Nc2ccccc2)n1CCCN1CCCC1=O	3	-3%	-14%	?	-33%	?
O=C(CN1CCNCC1)N1CCOCC1	7	/	-3%	/	/	/
